Compound activity: PubChem BioAssay, NMMLSC
An excerpt weighted towards active compounds, which were near 0.92% of everything screened.
AGP1-GFP MLPCN: alters AGP1-GFP fluorescence in TOR pathway yeast screen; S. cerevisiae AGP1-GFP multiplex flow cytometry, 3 h; GFP as percent of DMSO wells; GFP response vs DMSO, % at 10 µM; hit rate 0.02% among 320,000; AID 2066;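 active means GFP response relative to DMSO above a set limit, near screen average plus 3 SD, cut at about 150% in these data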;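 further: median GFP channel fluorescence of the gated AGP1 strain per well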
RPL19A-GFP yeast: alters RPL19A-GFP fluorescence in TOR pathway yeast screen; S. cerevisiae RPL19A-GFP strain, flow cytometry, 3 h; active compounds read low; percent response vs DMSO, % at 10 µM; hit rate 0.3% among 330,000; AID 2025;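 active means percent response vs DMSO below 50%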;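 further: median channel GFP fluorescence of the barcoded RPL19A-GFP strain; ratio of sample median GFP to plate DMSO average so 100% = DMSO; lower means less RPL19A-GFP as with rapamycin TOR inhibition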
LAP4-GFP MLPCN: yeast TOR pathway LAP4-GFP modulation; S. cerevisiae LAP4-GFP multiplex, flow cytometry GFP, 3 h; median GFP as percent of DMSO wells; hit rate 0.34% among 320,000; AID 2023; GFP response vs DMSO, % at 10 µM;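 active means GFP response vs DMSO above a set limit, about the screen mean plus 3 SD, cut at about 150% in these data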
CIT2-GFP yeast: modulators of TOR pathway CIT2-GFP in S. cerevisiae; S. cerevisiae CIT2-GFP strain, flow cytometry, 3 h; 100 means same as DMSO wells; GFP response vs DMSO, % at 10 µM; hit rate 0.065% among 320,000; AID 2029;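 active means GFP response relative to DMSO above a set limit, near the screen mean plus 3 SD, cut at about 150% in these data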;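 further: ratio of well median GFP fluorescence to mean of DMSO wells on the plate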
MEP2 TOR yeast: yeast TOR pathway MEP2-GFP modulation. S. cerevisiae MEP2-GFP strain, flow cytometry GFP, 3 h; 100% = DMSO control level. GFP response vs DMSO, % at 10 µM. hit rate 0.51% among 330,000. AID 2016;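 active means GFP response versus DMSO above a set limit, roughly screen mean plus 3 SD, cut at about 180% in these data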;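 further: median GFP fluorescence of the barcode-gated MEP2-GFP cells per well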
LAP4-GFP pick2: yeast LAP4-GFP modulation, second cherry pick. GFP response vs DMSO, % at 10 µM. AID 2621. S. cerevisiae LAP4-GFP strain, flow cytometry GFP, 3 h. hit rate 20% among 590. shares compounds with LAP4-GFP MLPCN;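 active means GFP signal as percent of the solvent control above about 150%, meaning raised reporter expression, limit read from the data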;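 further: ratio of well median GFP fluorescence to plate DMSO mean so 100% = DMSO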
MEP2 cherry2: yeast MEP2-GFP modulation, second cherry pick; hit rate 10% among 590; shares compounds with LAP4-GFP MLPCN; S. cerevisiae MEP2-GFP strain, flow cytometry GFP, 3 h; GFP response vs DMSO, % at 10 µM; AID 2622;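 active means GFP signal above 150% of the solvent control wells, that is a rise of more than half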;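 further: median channel GFP fluorescence of all gated yeast cells per well; ratio of median GFP to plate DMSO average so 100% = DMSO level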
RPL19A-GFP pick2: yeast RPL19A-GFP TOR reporter modulation, second cherry pick; shares compounds with LAP4-GFP MLPCN; S. cerevisiae RPL19A-GFP strain, flow cytometry GFP, 3 h; active compounds read low; 100% means same as DMSO wells; GFP response vs DMSO, % at 10 µM; hit rate 3% among 590; AID 2623;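 active means under 65% GFP response relative to DMSO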;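 further: median GFP channel fluorescence per well over the all cells gate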
CIT2 GFP CP2: yeast CIT2-GFP TOR reporter modulation, second cherry pick | shares compounds with LAP4-GFP MLPCN | S. cerevisiae CIT2-GFP strain, flow cytometry GFP, 3 h; DMSO control wells read 100% | GFP response vs DMSO, % at 10 µM | hit rate 8% among 590;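 active means GFP response vs DMSO above about 150%, limit read from the data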;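 further: median green fluorescence per well over all gated yeast cells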
AGP1-GFP pick2: second confirmation of modulators of TOR reporter AGP1-GFP in yeast; shares compounds with LAP4-GFP MLPCN; S. cerevisiae AGP1-GFP strain, flow cytometry GFP, 3 h; percent response vs DMSO, % at 10 µM; 590 tested, under 10 active; AID 2643;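 active means over 150 percent of DMSO response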;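 further: median GFP channel fluorescence over all cells without mother daughter split; sample median GFP divided by mean DMSO control so 100% equals DMSO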
Yeast autofluor: compound is autofluorescent in yeast s288c cells; shares compounds with LAP4-GFP MLPCN; S. cerevisiae s288c, 520 nm autofluorescence, flow cytometry, 3 h; active compounds read high; zero means same as solvent-only cells; AID 2757; 610 tested, under 10 active; fluorescence change (kMESF span) at 33 µM;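 active means fluorescence span over the dose series, or activity score, above about 33, limit read from the data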
s288c autofl DR: TOR screen hit shows autofluorescence in yeast s288c; shares compounds with LAP4-GFP MLPCN; S. cerevisiae s288c parental, compound autofluorescence, flow cytometry, 3 h; fluorescence change (span) at 33 µM; 110 tested, under 10 active; AID 488829;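 active means fluorescence change span, or the activity score built from it, above 25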
TORC1 bypass gr: compounds blocking wildtype yeast growth but not TORC1 bypass cells | growth rating (0-3) at 30 µM | shares compounds with LAP4-GFP MLPCN | 120 tested, under 10 active | S. cerevisiae BY4741 spot growth rating, 48-72 h; active compounds read low;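 active means growth rating at most 1 for wild type yeast while the TORC1 bypass strain still grows fully, rated 3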
* hit, by the source's call; nt = no result given.

SMILES | AGP1-GFP MLPCN | RPL19A-GFP yeast | LAP4-GFP MLPCN | CIT2-GFP yeast | MEP2 TOR yeast | Yeast autofluor | others
CNc1nc(C)c([N+](=O)[O-])c(Nc2ccc(OC)cc2)n1 | 104 | 106 | 101 | 105 | 107 | nt
COc1cccc(-c2onc3ccc(C(C)=O)cc23)c1 | 85 | 102 | 103 | 103 | 99 | nt
Cc1ccc2cccc(NC3OC(=O)c4ccccc43)c2n1 (configuration not stated) | 101 | 101 | 95 | 98 | 98 | nt
N=c1c(C(=O)NCc2ccc(F)cc2)cc2c(=O)n3ccccc3nc2n1Cc1cccnc1 | 99 | 99 | 109 | 101 | 106 | nt
Cc1ccc(CNC(=O)c2cn(C3CCCCC3)c(=O)c3c2c2ccccc2n3C)o1 | 100 | 99 | 98 | 103 | 101 | nt
S=C(NCCc1ccccc1)NC1CCCCCC1 | 101 | 107 | 111 | 105 | 95 | nt
O=c1c2cnn(-c3ccccc3)c2ncn1Cc1ccco1 | 77 | 64 | 121 | 52 | 99 | 0.1 | LAP4-GFP pick2=130;MEP2 cherry2=100;RPL19A-GFP pick2=99;CIT2 GFP CP2=98;AGP1-GFP pick2=93
COc1ccc([N+](=O)[O-])c(S(=O)(=O)c2ccc(Cl)cc2)n1 | 108 | 100 | 102 | 100 | 108 | 0.72 | s288c autofl DR=0.63;TORC1 bypass gr=3
CNc1nc(N)c([N+](=O)[O-])c(NCc2ccccc2)n1 | 106 | 104 | 91 | 102 | 104 | nt | s288c autofl DR=0;TORC1 bypass gr=3
Cc1ccc(NC(=O)c2nc(S(=O)(=O)Cc3ccccc3)ncc2Cl)cc1 | 92 | 95 | 152* | 74 | 86 | -0.3
COc1ccc(CCNC(=O)c2cc3c(=O)n4ccccc4nc3n(CCCN3CCOCC3)c2=N)cc1 | 97 | 102 | 98 | 101 | 104 | nt
Cc1cc(/C=C2/SC(=S)N(c3ccc([N+](=O)[O-])cc3)C2=O)c(C)n1-c1cccnc1 | 97 | 103 | 115 | 142 | 144 | nt
COc1ccccc1NC(=O)CC(=O)c1ccccc1 | 92 | 104 | 103 | 100 | 116 | nt | LAP4-GFP pick2=101;MEP2 cherry2=101;RPL19A-GFP pick2=97;CIT2 GFP CP2=106;AGP1-GFP pick2=91
COc1ccccc1/C=C/C(=O)NCC(=O)N=Nc1c(O)[nH]c2ccccc12 | 104 | 106 | 108 | 100 | 110 | nt
CCN(C(=O)CCS(=O)(=O)c1ccc2c(c1)oc(=O)n2C)c1ccc(OC)cc1 | 100 | 103 | 96 | 101 | 109 | nt
O=C(NC1CCN(Cc2ccccc2)CC1)C(NS(=O)(=O)c1cccc2nsnc12)c1ccccc1 (configuration not stated) | 99 | 110 | 105 | 108 | 103 | nt
CC(=O)n1cc(C(C[N+](=O)[O-])SCCN)c2ccccc21 (configuration not stated) | 78 | 93 | 226* | 76 | 87 | 1.5 | LAP4-GFP pick2=183*;MEP2 cherry2=164*;RPL19A-GFP pick2=98;CIT2 GFP CP2=127;AGP1-GFP pick2=104
Cc1ccc(C)c(NC(=O)C(C)N2C(=O)c3ccccc3C2=O)c1 (configuration not stated) | 104 | 104 | 92 | 99 | 108 | nt
CCCCN(CCCNC(=O)C1CCN(C(=O)c2cc3sccc3n2C)CC1)Cc1ccccc1 | 97 | 96 | 94 | 108 | 95 | nt
Nc1ccc(O)c2c1C(=O)c1ccccc1C2=O | 92 | 97 | 146 | 110 | 147 | nt
COc1ccc(C(=O)NNC(=O)c2ccc(S(=O)(=O)N3CCCCC3)cc2)cc1 | 93 | 96 | 91 | 90 | 94 | nt
C/C(=N\NC(=O)c1cc2ccccc2cc1O)c1ccccn1 | 101 | 97 | 216* | 97 | 119 | 1.6
O=C(N/N=C/c1ccoc1)c1ccccc1F | 114 | 109 | 112 | 115 | 103 | nt
O=C(NCCn1c(C(F)(F)F)nc2ccccc21)[C@H]1CCCN1c1nc(CN2CCCCC2)cs1 | 83 | 98 | 105 | 71 | 86 | nt
CCOC(=O)C1=C(O)c2ccccc2C(=O)/C1=C\c1ccc(C)cc1 | 72 | 82 | 186* | 80 | 111 | 41* | LAP4-GFP pick2=187*;MEP2 cherry2=221*;RPL19A-GFP pick2=100;CIT2 GFP CP2=162*;AGP1-GFP pick2=93
SMILES | AGP1-GFP MLPCN | RPL19A-GFP yeast | LAP4-GFP MLPCN | CIT2-GFP yeast | MEP2 TOR yeast | Yeast autofluor | others
CSc1nc(N2CCOCC2)c2ccccc2n1 | 92 | 96 | 93 | 92 | 95 | nt
O=C1c2cccc3cccc(c23)C(=O)N1OS(=O)(=O)c1ccc(Br)cc1 | 108 | 107 | 99 | 108 | 104 | nt
Cc1ccc(Cl)cc1-n1ncc2c(NNC(=O)c3ccco3)ncnc21 | 98 | 104 | 97 | 106 | 103 | nt
COc1ccccc1CNC(=O)COC(=O)C12CC3CC(CC(O)(C3)C1)C2 | 93 | 96 | 104 | 94 | 100 | nt
O=C(COC(=O)CCCc1nc2ccccc2s1)Nc1ncc(Cl)cc1Cl | 99 | 100 | 94 | 102 | 103 | nt
CC(Oc1ccccc1)C(=O)N1CCN(c2ccc(N3CCCCC3)nn2)CC1 (configuration not stated) | 98 | 98 | 103 | 104 | 100 | nt
CC(=O)OC[C@]12CC[C@H]3[C@@](C)(CC[C@H]4C(C)(C)CCC[C@]34C)[C@@H]1C[C@H](C1=CC(=O)O[C@@H]1OC(C)=O)O2 | 80 | 95 | 155* | 105 | 104 | 4.4 | LAP4-GFP pick2=210*;MEP2 cherry2=173*;RPL19A-GFP pick2=98;CIT2 GFP CP2=172*;AGP1-GFP pick2=100
O=C(O)CCCc1ccc2c(c1)CCc1ccccc1-2 | 72 | 87 | 173* | 59 | 87 | nt | LAP4-GFP pick2=109;MEP2 cherry2=96;RPL19A-GFP pick2=91;CIT2 GFP CP2=97;AGP1-GFP pick2=88
O=C(O)c1ccccc1OCCOc1ccccc1C(=O)O | 102 | 100 | 106 | 93 | 100 | nt
O=C(c1ccc(COc2ccc(Cl)cc2Cl)o1)N1CCCC1 | 80 | 106 | 86 | 97 | 97 | nt
O=C1OC(c2ccccc2)c2ccccc21 (configuration not stated) | 113 | 101 | 102 | 105 | 115 | nt
